Results from PubChem BioAssay (NCI).
This is part of a sample that, as a whole, favours compounds with a hit. Of some 83,000 tested, about 20% had one in any assay.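 Method: cells in 96-well plates; compound added at one concentration; 48 h incubation; percent growth measured; values under 10 scored active.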 Unmarked numbers belong to inactive results. Calls of active or inactive are those of the source.

Columns and labels:
Assay in all cases: NCI-60 one-dose screen, 48 h (100 = growth as untreated, 0 = no growth, -100 = all killed)
Settings in all cases: 10 µM unless noted
[1] = test system: HT29 colon
[2] = test system: SNB-75 CNS
[3] = test system: SNB-19 CNS
[4] = test system: U251 CNS
[5] = test system: PC-3 prostate
[6] = test system: SK-MEL-5 melanoma
[7] = test system: UACC-62 melanoma
[8] = test system: LOX IMVI melanoma
[9] = test system: SK-MEL-28 melanoma
[10] = test system: SK-MEL-2 melanoma
[11] = test system: EKVX NSCLC
[12] = test system: SN12C renal
[13] = test system: UO-31 renal
[14] = test system: TK-10 renal
[15] = test system: ACHN renal
[16] = test system: CAKI-1 renal
[17] = test system: A498 renal
[18] = test system: CCRF-CEM leukemia
[19] = test system: MOLT-4 leukemia
[20] = test system: SR leukemia

SMILES	growth [1]	growth [2]	growth [3]	growth [4]	growth [5]	growth [6]	growth [7]	growth [8]	growth [9]	growth [10]	growth [11]	growth [12]	growth [13]	growth [14]	growth [15]	growth [16]	growth [17]	growth [18]	growth [19]	growth [20]
COc1ccc2c(c1)nc(N)c1c3cc(OC)c(OC)cc3cn21	9.28% (active)	57.1%	62.2%	30.6%	53.1%	34.1%	22.1%	53.2%	57.5%	47.7%	73.1%	56.4%	49.8%	48.9%	46.4%	28.5%	35.9%	47.1%	76.4%	
COc1ccc2c(c1)nc(N)c1c3ccccc3cn21	73.8%	67.6%	83.4%	72.8%	84%	50.8%	58.7%	74.3%	78.8%	83.8%	72.7%	89.6%	59%	125%	81.1%	68.5%	75.2%	74.5%	73.8%	
NC(N)=NC(N)=NCCCc1ccccc1	68.2% [100 µM]	57.5% [100 µM]	77.8% [100 µM]	83.7% [100 µM]	52.7% [100 µM]	28.6% [100 µM]	88.4% [100 µM]	57.4% [100 µM]	97% [100 µM]	70.7% [100 µM]	31.8% [100 µM]	79.3% [100 µM]	65.9% [100 µM]	63.3% [100 µM]	65.8% [100 µM]	63.7% [100 µM]	68.3% [100 µM]	69.1% [100 µM]	73.8% [100 µM]	
CCC(CCC(C)C1CCC2C3CC=C4CC(O)CCC4(C)C3CCC12C)C(C)C (configuration not stated) (tested in a mixture with another compound)	98.9%	119%	98.6%	90.2%	45.8%	96%	95%	99.1%	91.7%	24.3%	115%	84.4%	93.6%	139%	88%	108%	104%	60%	70.6%	101%
O=C(CSCC(=O)N/N=C/c1ccccc1O)N/N=C\c1ccccc1O	42.7%	36.8%	31.2%	26.8%	25%	24%	11.2%	12.4%	40.4%	16.7%	44.8%	29%	7.47% (active)	24.4%	11.9%	11.4%	99.1%	3.39% (active)	-4.94% (active)	3.96% (active)
CCC(CC)NCCCCCNc1cc(OC)cc2cccnc12	77.3%	73.4%	91.1%	86.5%	97.3%	95.4%	94.4%	86.3%	108%	79.8%	104%	87.2%	71.2%	83.5%	94.8%	97.2%	72.7%	114%	98.1%	109%
CN(C)c1ccc(/C=C\c2ccnc3ccccc23)cc1	51.7%	40.9%	79.9%	73.9%	67.3%	65.2%	72.8%	72.7%	88.7%	18.7%	34.5%	76.1%	34.6%	55.9%	70.6%	77.2%	63.9%	29.5%	66.7%	-32.4% (active)
OC(Cc1cccnc1)c1ccccc1 (configuration not stated)	106%	99.7%	98.9%	98.1%	101%	102%	97.4%	101%	108%	102%	113%	99.3%	93.3%	109%	101%	119%	86.5%	80.2%	94.3%	92.6%
c1ccc(Nc2nnc(-c3cc(-c4cccnc4)n(-c4ccccc4)n3)s2)cc1	3.7% (active)	102%	102%	69.5%	82.4%	69.9%	84.1%	69.8%	106%	96.5%	83%	87.7%	56.9%	88.6%	81.7%	46.4%	74.4%	72.6%	56.5%	67.1%
Cc1c(C(N)=O)sc2ncn(Cc3ccccc3)c(=O)c12	103%	92.6%	102%	96.9%	113%	103%	102%	89.6%	112%	109%	122%	97.8%	61.7%	87.8%	99.6%	-1.53% (active)	121%	138%	114%	92.8%
Nc1nc(Cl)c2[nH]cnc2n1	110%	79.6%	92.9%	97.6%	122%	105%	100%	105%	113%	85.4%	99.5%	92.4%	93.5%	103%	96.4%	89.4%	95.1%	115%	114%	95.6%
O=C(CSc1nc2c(n1Nc1ccccc1)-c1ccccc1SC2)Nc1nc(-c2ccc(Cl)cc2)cs1	68.4%	44.8%	80.5%	34.4%	72.2%	88.1%	83.3%	30.4%	72%	111%	69.8%	73.8%	79.7%	110%	96.5%	72.8%	55%	44.8%	78.4%	27%
CC(=O)NCCSC(=O)C(=O)SCCNC(C)=O	120%	93%	104%	108%	109%	104%	99.4%	104%	118%	19%	101%	99.4%	95.7%	128%	108%	105%	104%	119%	112%	114%
C[C@]12C[C@H](O)[C@H]3[C@@H](CCC4=CC(=O)CC[C@@]43C)[C@@H]1CC[C@@H]2C(=O)CO	108%	78.5%	95.6%	93.5%	97.3%	91%	91.4%	97.7%	102%	93.4%	80.7%	79.9%	89.6%	108%	95.8%	101%	43.5%	78.1%	116%	111%
